From PubChem BioAssay AID652065 (The Scripps Research Institute Molecular Screening Center, 2013) come the findings set out here.

“And” between values parts separate entries of the source, which are not always exact repeats. Equal entries are not always repeated. The whole screen tested about 4,300 compounds, of which about 3,000 (70%) were called active.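 Rule for the calls: active = inhibition above a per-plate cutoff, the mean inhibition of sample wells plus 3 SD (cut at about 35% in these data); inactive = the rest.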 So high a share suggests a set chosen from earlier hits. The list is a sample of the results. The source holds several records for some structures; these can differ, active in one and inactive in another.

The nature of this experiment: small molecules binding CAG repeat RNA – biochemical, fluorescence, confirmation (AID 652065).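 Note: loss of TO-PRO-1 fluorescence as compound displaces dye from 1x1 AA loop RNA; 0% = DMSO only wells and 100% = 100 µM mitoxantrone.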 The following applies: r(CAG) RNA repeat, TO-PRO-1 dye displacement fluorescence; at 3 µM; stronger effect = higher value.
A word on the inhibition: it is the change of the read-out against control, counted positive when it falls. With `O=C(N[C@@H](Cc1c[nH]c2ccccc12)C(=O)O)OCC1c2ccccc2-c2ccccc21`, the inhibition is 63.4% (active).
Next, `CC1CCCCN1S(=O)(=O)c1ccc(C(=O)Nc2nnc(-c3cccs3)o2)cc1` (stereo not drawn): 40.6% (active).
For `Cc1ccc(C(=O)Oc2coc(CSc3nnc(NC(=O)c4cccs4)s3)cc2=O)cc1C` the value was 60.6% (active); for `Cc1ccc(-n2ncc3c(Nc4cccc(C(=O)O)c4)ncnc32)cc1`, 23.1% (inactive).
For `CCOc1cc(/C=C(\C#N)c2nc(-c3cccs3)c(NC(C)=O)s2)ccc1O` the value was 40.4% (active); for `Cc1cc(NS(=O)(=O)c2ccc(NC(=O)CSc3nnc(SCc4ccc(F)cc4)s3)cc2)nc(C)n1`, 45% (active); for `COC(=O)c1ccc(COc2ccc(/C=C/C(=O)c3ccc(OC)c(CSCC(=O)O)c3)cc2OC)cc1`, 66.9% (active).
Take `Cc1c(CCC(=O)N[C@@H](CC(C)C)C(=O)O)c(=O)oc2c(C)c3oc4c(c3cc12)CCCC4`: the inhibition was 48.4% (active).
`Nc1[nH]c(=S)nc2nc(-c3ccccc3)c(-c3ccccc3)nc12`: the inhibition is 15.6% (inactive).
In the case of `Cc1ccc(NC(=O)Nc2nnc(-c3ccncc3)s2)cc1`, the inhibition was 25.5% (inactive).
For `O=C(Cc1ccccc1)Nc1ccc(C(=O)Nc2ccccc2C(=O)O)cc1` the value was 50.5% (active); for `CCCCC[C@@H]1C=C(C(=O)O)[C@H](c2ccc(C#N)cc2)N1S(=O)(=O)c1ccc(C)cc1`, 55.7% (active).
Next, `O=C(Nc1nc(-c2ccco2)c(-c2ccco2)s1)c1ccco1`: 34.7% (active); `Fc1cccc(Cc2c(-c3cccc(Cl)c3)nc3ccc(Br)cn23)c1`: 40.3% (active); `O=C(COC(=O)c1ccc(NS(=O)(=O)c2cccs2)cc1O)Nc1ccc(F)cc1`: 23.1% (inactive).
Next, `O=C(Nc1cccc(F)c1)c1cc(-c2ccco2)nc2ccccc12`: 4.09% (inactive).
`COC(=O)c1sc(-c2ccc(C(C)(C)C)cc2)cc1NC(=O)/C=C/C(=O)O`: the inhibition is 80% (active).
On to `CC(C(=O)Nc1ccc(O)c(C(=O)O)c1)N1C(=O)/C(=C/c2cccs2)SC1=S` (stereo not drawn), for which the inhibition was 75.9% (active).
For `CCc1nnc(NS(=O)(=O)c2ccc(N=Cc3c(C)[nH]n(-c4ccc(C)cc4)c3=O)cc2)s1` the value was 69.2% (active); for `CCOc1ccc(C(=O)Nc2ccc(S(=O)(=O)Nc3cc(C)on3)cc2)cc1`, 23.1% (inactive); for `O=C(O)CC/C(=C\c1cc2c(cc1Br)OCO2)c1nc2ccccc2s1`, 50.5% (active).
For `Cc1ccc(Sc2cc(C(=O)c3ccccc3C(=O)O)ccc2[N+](=O)[O-])cc1` the value was 68.5% (active).
For `Cc1ccc(-n2c(SCC(=O)Nc3ccc(S(=O)(=O)Nc4nccs4)cc3)nnc2-c2ccccn2)cc1` the value was 60.6% (active); for `CC(=O)Nc1ccc(-c2csc(NC(=O)Nc3ccccc3)n2)cc1`, 23.1% (inactive).
Regarding `COc1ccc(NS(=O)(=O)c2cc(NC(=O)CC(=O)c3ccc([N+](=O)[O-])cc3)ccc2C)cc1`, the inhibition is 44.4% (active).
Next, `O=C(O)c1ccc(NC(=O)c2cn(-c3ccccc3)nc2-c2ccc(Cl)cc2)cc1`: 62.6% (active).
Next, `CCc1nnc(NS(=O)(=O)c2ccc(NC(=S)NC(=O)c3cccs3)cc2)s1`: 46.7% (active); `Cc1ccc(-c2csc(C(C#N)=C(O)CN3CCN(C(=O)c4ccco4)CC3)n2)cc1`: 60.2% (active); `O=C(O)c1ccccc1/C=N/Nc1ccc(S(=O)(=O)Nc2ccc(Cl)cc2)cc1[N+](=O)[O-]`: 63.4% (active).
Next, `COc1ccc(S(=O)(=O)NCCc2c[nH]c3ccccc23)cc1OC`: 0.91% (inactive).
`O=c1oc(-c2ccccc2NS(=O)(=O)c2ccc(Cl)cc2)nc2ccccc12`: the inhibition is 17.2% (inactive).
Next, `O=C(O)c1ccc(N/N=C/c2cn(-c3ccccc3)nc2-c2cccs2)cc1`: 61.1% (active); `CSc1nnc(NC(=O)c2nc(S(=O)(=O)Cc3ccc(C)cc3)ncc2Cl)s1`: 37.4% (active).
For `CO/N=C(\C(=O)N[C@@H]1C(=O)N2C(C(=O)O)=C(COC(C)=O)CS[C@H]12)c1csc(N)n1` (stereo in doubt) the value was 48.1% (active).
For `O=C(CCCN1C(=O)/C(=C\c2ccco2)SC1=S)Nc1cccc2ccccc12`, the inhibition was 17% (inactive).
With `CCOC(=O)c1c(NC(=O)C2CC=CCC2C(=O)O)sc(C)c1CC` (stereo not drawn), the inhibition was 37.1% (active).
For `COc1ccc(OCC(=O)Nc2nnc(-c3ccco3)s2)cc1` the value was 12.6% (inactive).
Next, `O=C(O)c1ccc2c(c1)C(=O)N(c1ccc(/C=C/C(=O)c3ccccc3)cc1)C2=O`: 65.3% (active); `O=C(NNC(=S)NC(=O)c1cn(-c2ccccc2)nc1-c1ccccc1)c1ccncc1`: 54.8% (active); `CCC(C)Cn1c(O)cc2nn(-c3nc4ccccc4s3)c(=O)c-2c1C` (stereo not drawn): 63.4% (active).
For `Cc1ccc(NC(=S)NNC(=O)CSc2nnc(SCc3ccccc3Cl)s2)cc1` the value was 48.4% (active).
For `Cc1cccc(C)c1NC(=O)C(c1ccc(C(F)(F)F)cc1)n1c(=O)c(-c2ccco2)nc2ccccc21` (stereo not drawn), the inhibition was 26.2% (inactive).
For `O=C(Nc1ccc(S(=O)(=O)Nc2nccs2)cc1)c1cccc(S(=O)(=O)N2CCOCC2)c1` the value was 20.8% (inactive); for `COc1cccc(/C=N/Nc2ccc(S(=O)(=O)Nc3ccccc3C(=O)O)cc2[N+](=O)[O-])c1O`, 93.9% (active).
For `CCN1C(=O)/C(=C2/Sc3ccccc3N2CCCS(=O)(=O)O)SC1=S` the value was 29.9% (inactive) and 46.4% (active); for `C=C1c2c(Cl)ccc(O)c2C(O)=C2C(=O)[C@]3(O)C(O)=C(C(N)=O)C(=O)[C@@H](N(C)C)[C@@H]3[C@@H](O)C12` (stereo partly drawn), 70.9% (active).
Next, `Nc1cccc(-c2cc(-c3ccccc3)nc(-c3cccc(N)c3)n2)c1`: 21.8% (inactive); `CCCCCCC(=O)Nc1nc(C)c(-c2csc(Nc3cc(Cl)ccc3OC)n2)s1`: 21.8% (inactive).
